As usually defined, the inhibition is the drop in the measured response relative to a control, in per cent.

Structures are written as SMILES. Hit rate of the full screen: of about 300,000 compounds, about 2,500 (0.83%) were called active. No stated cut-off is given here; in the data, active means inhibition above about 60%; inconclusive means no clear call, values can overlap the other calls; inactive means below that. This excerpt belongs to a sample that is enriched for actives.

Data on 87 compounds can be found in PubChem BioAssay AID1813 (Broad Institute, 2009).

The assay is described as follows: 5' untranslated region of α-synuclein, MLPCN primary screen (AID 1813).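 Further: H4 neuroglioblastoma cells stably carrying SNCA 5'UTR luciferase fusion; 0% = DMSO wells and 100% = positive control.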 The settings on record: alpha-synuclein 5'UTR reporter, inhibitor activity; stronger effect = higher value; tested at 7.5 µM.
As for `CCOC(=O)C1C(=O)NCC1c1ccccc1` (configuration not stated), the inhibition was -12.2% (inactive).

Regarding `CNc1ccc(SC#N)cc1`, the inhibition is 1.02% (inactive).

In the case of `CC(=O)c1c(C)[nH]c(C(=O)COC(=O)c2cccc(S(=O)(=O)N(C)c3ccccc3)c2)c1C`, the inhibition is -1.07% (inactive).

As to `O=C(Oc1cccc(N2C(=O)C3C4c5ccccc5C(c5ccccc54)C3C2=O)c1)c1ccco1` (configuration not stated), the inhibition was 2.5% (inactive).

As to `C=CCOc1ccc(/C=C2\SC(=S)N(CCC(=O)O)C2=O)cc1`, the inhibition was 80% (active).

Regarding `COc1cc2c(cc1OC)C(C)N(S(=O)(=O)c1cnc(Cl)c(Cl)c1)CC2` (configuration not stated), the inhibition is 36.4% (inactive).

For the compound `O=C(OCC(=O)c1cccs1)C1=COCCO1`, the inhibition was -103% (inactive).

With `S=C(c1ccccc1)N1CCCC1`, the inhibition was 4.96% (inactive).

As to `COc1cc(/C=N/N=C(\N)c2nonc2N)cc(OC)c1OC`, the inhibition is -18.9% (inactive).

Take `Cc1ccc(NC(=O)CCC(=O)c2ccc(Br)cc2)cc1`: the inhibition was 1.65% (inactive).

On to `CN(C)CCNC(=O)c1[nH]nc2c1CCc1ccccc1-2`, for which the inhibition is -73.6% (inactive).

Consider `COc1ccc(C(C)=O)cc1COc1ccc(Cl)c(C)c1`, for which the inhibition is 50.7% (inactive).

Regarding `CCOc1ccccc1NC(=O)Cc1cccs1`, the inhibition is 19.4% (inactive).

As to `CCOc1ccc2nc(N(CCCN(C)C)C(=O)c3ccc(C(=O)c4ccccc4)cc3)sc2c1`, the inhibition is 90.2% (active).

Take `CCCC[C@@H]1CN=C(N)N1CCc1cccc(F)c1`: the inhibition was -1.65% (inactive).

With `CC(C)CNC(=O)COC(=O)c1ccccc1OCC(=O)Nc1ccc(Br)cc1`, the inhibition was 1.89% (inactive).

Regarding `Cc1ccc(S(=O)(=O)N2CCCCC2)cc1C(=O)N(C)CC(=O)Nc1cccc(F)c1`, the inhibition was 11% (inactive).

In the case of `C/C=C/c1ccc(OCC(=O)OCC(=O)Nc2c(C)nn(-c3ccccc3)c2C)c(OC)c1`, the inhibition is 3.02% (inactive).

In the case of `O=C1[C@H]2[C@@H](c3ccc(F)cc3)N3C(=O)N(c4ccc(C(F)(F)F)cc4)C(=O)[C@@]3(Cc3ccccc3)[C@H]2C(=O)N1C1CCCCC1`, the inhibition is -4.59% (inactive).

As for `COC(=O)COc1cccc2c(=O)n(CC(=O)NCc3ccccc3)ccc12`, the inhibition was -24.3% (inactive).

On to `COC(=O)c1sccc1NC(=O)COc1ccc(Cl)cc1`, for which the inhibition is -35.3% (inactive).

Turning to `CCOc1cc2[nH]c(=S)n(Cc3ccc(C(=O)NCCOC)cc3)c(=O)c2cc1OCC`, the inhibition was 13.8% (inactive).

Regarding `O=c1oc2ccccc2cc1-c1cn(-c2ccccc2)c(=S)[nH]1`, the inhibition was 119% (active).

Take `NS(=O)(=O)c1cccnc1Nc1cccc(Cl)c1`: the inhibition is -2.47% (inactive).

`CCCCCc1ccc(-c2cn(Cc3ccc4ccccc4c3)nn2)cc1`: the inhibition was -16.4% (inactive).

Regarding `Cc1n[nH]c(=O)c2c(NC(=O)CSc3ccccc3F)oc(C)c12`, the inhibition is -9.19% (inactive).

Take `O=C(NCCc1ccccc1)C(=O)NCC1OCCN1S(=O)(=O)c1cccs1` (configuration not stated): the inhibition is 2.43% (inactive).

Take `CSc1nc2ccc(S(=O)(=O)N3CCc4ccccc43)cc2s1`: the inhibition was 1.39% (inactive).

In the case of `CC(=O)Nc1ccc(NC(=O)CCCNC(=O)c2ccc(Cl)cc2)cc1`, the inhibition was 19.3% (inactive).

With `C/C(=N\Nc1nc2ccccc2[nH]1)c1cccs1`, the inhibition was -116% (inactive).

With `Oc1c(Cl)cc(Cl)c(Cl)c1Cc1c(O)c(Cl)cc(Cl)c1Cl`, the inhibition was 77.3% (active).

With `CN(C)c1nc(N)nc(CSc2ccccn2)n1`, the inhibition is -19.1% (inactive).

As to `OCCN1CCN(C(=S)c2ccc(-c3ccccc3)cc2)CC1`, the inhibition is 88% (active).

Consider `CC(C)c1ccc(Cc2nnc(NCCCO)[nH]c2=O)cc1`, for which the inhibition was -13.1% (inactive).

`Cc1c(C(=O)N2CCCc3ccccc32)sc2nc(-c3ccccc3)cn12`: the inhibition is -83.5% (inactive).

`COCc1cc(=O)[nH]c(SC)n1`: the inhibition is -10.1% (inactive).

As to `CCOC(=O)N1CCN(C(=O)c2ccccc2SCC(=O)NCC2CCCCC2)CC1`, the inhibition is -17.7% (inactive).

With `Cc1cc(C)n(-c2c(F)c(F)c(COC(=O)c3ccccc3)c(F)c2F)n1`, the inhibition was 6.91% (inactive).

`Cc1onc(-c2ccccc2Cl)c1C(=O)N(Cc1ccc(N(C)C)cc1)C(C)C`: the inhibition was 73.1% (active).

For the compound `O=C(COC(=O)c1ccc(NS(=O)(=O)c2cccs2)cc1O)Nc1ccc(F)cc1`, the inhibition is 7.94% (inactive).

With `Cc1ccc2sc(N(CCN(C)C)C(=O)/C=C/c3cccs3)nc2c1C`, the inhibition is -3.93% (inactive).

With `Cc1ccc(C)c(NC(=O)COC(=O)Cn2c(C)csc2=O)c1`, the inhibition is 3.94% (inactive).

As to `CSc1nc(N(C)NC(=O)c2cccc(C)c2)c2ccccc2n1`, the inhibition was 114% (active).

For `COc1ccc2c3c1O[C@H]1C[C@@H](O)C=C[C@@]31CCN(C)C2`, the inhibition was 62% (active).

`O=C(NCCN1C(=O)C2C3C=CC(C3)C2C1=O)Nc1ccccn1` (configuration not stated): the inhibition is -5.4% (inactive).

Consider `COc1ccc(NC(=O)CSc2ccc(-c3ccco3)nn2)c(OC)c1`, for which the inhibition was 7.22% (inactive).

Take `NS(=O)(=O)c1ccc(NC2=CC(c3ccc(F)cc3)N(c3ccc(S(N)(=O)=O)cc3)C2=O)cc1` (configuration not stated): the inhibition is 15.1% (inactive).

In the case of `CC(C)n1cnc2c(Nc3cccc(Cl)c3)nc(N(CCO)CCCO)nc21`, the inhibition is 64.7% (active).

Regarding `CCCN(CC(=O)Nc1ccc(OC)c(OC)c1)CC(=O)Nc1ccc(F)c(F)c1F`, the inhibition is 3.66% (inactive).

On to `Clc1ccc(-c2ncc3ccccn23)c(Cl)c1`, for which the inhibition is -17.4% (inactive).

Turning to `Brc1ccc(-c2csc(N/N=C/c3ccc4c(c3)OCO4)n2)cc1`, the inhibition was -59.4% (inactive).

In the case of `O=C(NCc1ccccc1)c1onc(CSc2nc3ccccc3[nH]2)c1C(=O)NCc1ccccc1`, the inhibition is 21.2% (inactive).

Take `CC(C)n1c(CN2CCN(Cc3ccccc3)CC2)nc2ccccc21`: the inhibition is 9.23% (inactive).

As for `CC(C)C[C@H](CO)Nc1nc(N(C)c2cccc(Cl)c2)c2ncn(C(C)C)c2n1`, the inhibition was 24.9% (inactive).

For `COc1ccc(/C=C/C(=O)Nc2ccc(C34CC5CC(CC(O)(C5)C3)C4)cc2)cc1OC`, the inhibition is 76.5% (active).

In the case of `CCCc1cc(=O)[nH]c(SCC(=O)OCc2ccccc2)n1`, the inhibition is 13.7% (inactive).

Consider `Oc1ccc(N=Nc2nccs2)c(O)c1`, for which the inhibition is 24.3% (inactive).

Turning to `CCOC(=O)c1c(C)[nH]c(C)c1S(=O)(=O)N(C)CC(=O)Nc1ccccc1C`, the inhibition was 23% (inactive).

As to `C=CCNC(=S)NNc1ncnc2sc3c(c12)CC(C)(C)OC3`, the inhibition is 5.75% (inactive).

As for `CN(NC(=O)c1ccccc1)c1nc2ccccc2nc1C(F)(F)F`, the inhibition was -26.7% (inactive).

`O=C(CNCc1ccc(F)cc1)Nc1ccccc1-c1ccccc1`: the inhibition is 16.3% (inactive).

For `CCCc1cc(=O)[nH]c(SCC(=O)c2c(N)n(CC(C)C)c(=O)n(C)c2=O)n1`, the inhibition is 88.3% (active).

For the compound `CN(CC(=O)NNC(=O)CNC(=O)c1ccccc1Cl)S(=O)(=O)c1ccc(Cl)cc1`, the inhibition was -12.7% (inactive).

On to `O=S(=O)(NCc1ccc(Cl)cc1Cl)c1cccs1`, for which the inhibition is -22.7% (inactive).

With `Cc1cccc(-[n+]2c(-c3cccc(Br)c3)[nH]c3nc4ccccc4nc32)c1`, the inhibition was 73.9% (active).

Turning to `COc1ccc(Cc2nnc(N/N=C/c3ccccc3O)[nH]c2=O)cc1OC`, the inhibition is 91.4% (active).

Consider `COc1ccc(CN2CCC(n3nccc3NC(=O)CCCc3ccccc3)CC2)cc1C`, for which the inhibition was 23.5% (inactive).

Take `CC1CCCN(S(=O)(=O)c2ccc(C(=O)Nc3nnc(-c4ccncc4)o3)cc2)C1` (configuration not stated): the inhibition was -13.6% (inactive).

For `Cc1ccc(-c2cn3cc([N+](=O)[O-])ccc3n2)cc1`, the inhibition was 22.1% (inactive).

Consider `CC1=NN(/C(=N\c2nnc(C)s2)Nc2ccccc2)[C@H](c2ccc(C)cc2)S1`, for which the inhibition is -19.5% (inactive).

Regarding `CCCC1=Nc2cc(C(=O)NCc3ccco3)ccc2Sc2ccccc21`, the inhibition is 87.6% (active).

For `CC1CC(C)CN(C(=O)C2CC(=O)N(c3ccc(F)cc3)C2)C1` (configuration not stated), the inhibition is 10.4% (inactive).

As to `Cc1cc(OC(=O)c2ccccc2Cl)ccc1N1C(=O)CCC1=O`, the inhibition is -3.87% (inactive).

On to `CCN(CC(=O)Nc1c(F)cccc1F)C(=O)c1ccc(S(=O)(=O)N2CCCCC2)cc1`, for which the inhibition was 6.51% (inactive).

For `CN(C)CCCN(C(=O)c1ccc(S(=O)(=O)N2CCCCCC2)cc1)c1nc2ccc(Br)cc2s1`, the inhibition is 75.3% (active).

For `O=C1c2ccccc2C(=O)N1Cc1cc(-c2ccccc2Cl)no1`, the inhibition was 15.2% (inactive).

As for `COc1ccc(-n2c(C)nn(CC3CC3)c2=O)cc1`, the inhibition is 5.05% (inactive).

Take `CCC(C)Cn1c(O)cc2nn(-c3nc4ccccc4s3)c(=O)c-2c1C` (configuration not stated): the inhibition is 97.8% (active).

Consider `COC(=O)CN1C(=O)N/C(=C/c2ccc(OC)c(C)c2OC)C1=O`, for which the inhibition was -8.7% (inactive).

Take `CCCCOc1ccc(C(=O)NN2CCN(C)CC2)cc1`: the inhibition was 1.5% (inactive).

Regarding `OCCN1CCN(c2nnc(-c3ccccc3)c3ccccc23)CC1`, the inhibition was 18.9% (inactive).

Consider `CCCCCOc1ccc(/C=C/C(=O)NCCc2nc3ccccc3[nH]2)cc1OC`, for which the inhibition was 14.1% (inactive).

As for `CCCCCCCCn1c2c(c(=N)c3c1CCC3)CCCC2`, the inhibition was 101% (active).

For `CCCOc1ccc(C(=O)CCC(=O)OC(C)C(=O)Nc2ccc(NC(C)=O)cc2)cc1` (configuration not stated), the inhibition was -18.6% (inactive).

For `Cc1ccc(CN2CCN(Cc3ccc4ncccc4c3)CC2CCO)cc1` (configuration not stated), the inhibition was -3.25% (inactive).

For `COc1ccc(-c2cc(=O)oc3cc(OCC(=O)N[C@@H](Cc4c[nH]c5ccccc45)C(=O)O)ccc23)cc1`, the inhibition was 9.25% (inactive).

For the compound `COc1ccc(CCn2c(=N)c(C(=O)NCC3CCCO3)cc3c(=O)n4cccc(C)c4nc32)cc1OC` (configuration not stated), the inhibition is -9.36% (inactive).
